Among the data in PubChem BioAssay AID1259415 (National Center for Advancing Translational Sciences (NCATS), 2018) are activity change, negative = inhibition values, retold here.

Screen size: about 410,000 compounds; about 18,000 (4.4%) were called active. Another 7% or so got no clear call; they are omitted. The sample as a whole holds a higher share of actives than the screen did. A number with no mark means an inactive call. Cut-off read from the data, not from the text of the source: active = activity change below about -60%; inconclusive = no clear call, values can overlap the other calls; inactive = above about -39%.
% is set by controls: 0 for no effect and ±100 for the full control effect.

The nature of this assay: qHTS Assay for inhibitors of the human cytomegalovirus (HCMV). The following applies: HFF cells, HCMV-luciferase reporter, 72 h; at 57.5 µM; active compounds read low. An outline of the steps:
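Screen run at 2 compound doses on HFFs infected with reporter HCMV, MOI 1 PFU/cell. Luciferase activity from cell lysates at 72 h post infection gave inhibition relative to buffer-only and Salinomycin wells.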
In general terms: qHTS replaces the single test concentration by a dilution series.
Consider `COC(=O)c1c(-c2ccsc2)oc2ccc(-c3cc(OC)c(OC)c(OC)c3)cc12`, for which the activity change, negative = inhibition was 8.37%.

On to `CCOc1ccc(CNC(=O)c2ccc3c(c2)nnn3C2CCCC2)cc1`, for which the activity change, negative = inhibition was 27.9%.

As to `Cc1cc2c(cc3c(SCc4nc(-c5ccccc5)oc4C)nnc(C)n32)o1`, the activity change, negative = inhibition was -3.85%.

Turning to `CCn1c(C(C)NC(=O)c2ccc(C)cc2)n[nH]c1=S` (stereo not given), the activity change, negative = inhibition was 12.4%.

As to `Cc1nnc(SCC(=O)Nc2cccc(N)c2)n1-c1ccccc1`, the activity change, negative = inhibition is 5.74%.

Regarding `COc1cccc2sc(Nc3nc(C)c(C(C)=O)s3)nc12`, the activity change, negative = inhibition was -77% (active).

On to `CN1CCN(S(=O)(=O)c2cccc(C(=O)Nc3cccc(S(N)(=O)=O)c3)c2)CC1`, for which the activity change, negative = inhibition was -17.3%.

Turning to `COc1ccc(NC(=O)Cn2c(=O)cc(C)c3c(C)nn(-c4cccc(Cl)c4C)c32)cc1OC`, the activity change, negative = inhibition was -103% (active).

Take `COC(=O)[C@@]1(Cc2ccc(OC)cc2)[C@H]2c3cc(C(=O)N4CCCC4)n(Cc4ccc(OC(F)(F)F)cc4)c3C[C@H]2CN1C(=O)c1ccccc1`: the activity change, negative = inhibition was -18.9%.

As to `O=C(OCCOc1ccccc1Cl)c1cc(S(=O)(=O)N2CCCCC2)ccc1N1CCOCC1`, the activity change, negative = inhibition was -69.8% (active).

Regarding `O=C(CSc1cccc[n+]1[O-])c1ccc(-c2ccccc2)cc1`, the activity change, negative = inhibition was -97.9% (active).

With `COc1ccccc1N1CC(C(=O)Nc2nnc(SCC(=O)NC(C)C)s2)CC1=O` (stereo not given), the activity change, negative = inhibition was 45.2%.

Consider `CCCS(=O)(=O)N1CCC(n2c(C(F)(F)F)nc3cccnc32)CC1`, for which the activity change, negative = inhibition was -21.7%.

In the case of `Cc1ccccc1CNC(=O)C(=O)NCC(c1cccs1)S(=O)(=O)c1cccs1` (stereo not given), the activity change, negative = inhibition was -7.75%.

With `Cc1ccc(NC(=O)c2ccc3[nH]c(C)cc(=O)c3c2)c(C)c1`, the activity change, negative = inhibition is -8.34%.

Turning to `O=C(NCCc1ccccc1)C(=O)NCC(c1ccco1)S(=O)(=O)c1ccccc1` (stereo not given), the activity change, negative = inhibition is -21.8%.

In the case of `Cc1cc(C(=O)COc2ccccc2Cl)c(C)n1C1CC1`, the activity change, negative = inhibition is -67.2% (active).

For `CC1Cc2ccccc2N1CC(=O)Nc1ccc(S(N)(=O)=O)cc1` (stereo not given), the activity change, negative = inhibition was -32.9%.

`COn1c(-c2ccc(Cl)cc2Cl)nc2ncccc21`: the activity change, negative = inhibition was -63.6% (active).

Regarding `CC(C)Oc1ccc(NC(=O)c2cc3ccccc3o2)cc1`, the activity change, negative = inhibition is 84.8%.

For `COC(=O)Cn1cnc2scc(-c3ccc(C)c(C)c3)c2c1=O`, the activity change, negative = inhibition was -22.1%.

Take `Cc1ccc(S(=O)(=O)N(C)C)cc1NC(=O)c1ccccc1Br`: the activity change, negative = inhibition was -5.46%.

Turning to `COc1ccc(CNC(=O)c2cc3c(=O)[nH]c4ccccc4c3s2)cc1`, the activity change, negative = inhibition is -6.89%.

On to `CCOc1ccccc1NC(=O)C1CCCN(C(=O)Nc2ccccc2)C1` (stereo not given), for which the activity change, negative = inhibition was -21.6%.

On to `CCOC(=O)c1c(NC(=O)/C=C/c2ccc(OC)cc2)sc2c1CCC(C)C2` (stereo not given), for which the activity change, negative = inhibition is -22.4%.
